According to PubChem BioAssay AID504321 (NMMLSC, 2011):
Several values for one entry are separate records, joined by “and”; a condition that tells them apart may be missing. Equal entries are not always repeated. Values without a mark were called inactive. Activity calls are given as the source filed them.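 Rule for the calls: active = GFP response vs DMSO above 150% with enough events counted; inconclusive = fewer than 70 events counted for a yeast strain; inactive = the rest.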

Assay: MEP2-GFP expression modulation in yeast, confirmation, flow cytometry, third cherry pick, S. cerevisiae (AID 504321);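 note: median per-cell GFP fluorescence by flow cytometry across all yeast cells; ratio of sample to DMSO median GFP so 100% equals the DMSO level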
Conditions: S. cerevisiae MEP2-GFP strain, 3 h, at 10 µM, active compounds read high

Structure (SMILES) | GFP response vs DMSO
COc1ccc(-c2cc(C(F)(F)F)nc(S(C)(=O)=O)n2)cc1OC | 114% and 121%
Oc1ccc(Cl)c2cccnc12 | 101%
Brc1ccc2ncnc(NCc3ccccc3)c2c1 | 105%
C=CCNc1ncnc2ccccc12 | 114%
CC(=O)NCCOc1cccc2cccnc12 | 110%
C[n+]1cccc2cccc([O-])c21 | 116%
CNc1cccc2c1C(=O)c1ccccc1C2=O | 114%
N#Cc1c(N)nc(N)nc1Nc1ccc(Br)cc1 | 110%
Cc1ccc(Nc2nc(N)[nH]c(=O)c2N=O)cc1 | 108%
O=C(Nc1ccccc1)O/N=C1\CCCCC1c1ccc([N+](=O)[O-])cc1[N+](=O)[O-] (configuration not stated) | 105%
COc1cc(=O)n(C)c2c(O)cccc12 | 110%
Cc1ccc(NN2C(=O)C=C(c3ccccc3)C2=O)cc1 | 140%
C/C(=C\C(=O)c1ccc(C)cc1)Nc1cccc(O)c1 | 108%
CC(=O)NC(C)c1cc(Cl)c2cccnc2c1O (configuration not stated) | 99%
COc1ccc(Nc2nc(NN)nc(C)c2[N+](=O)[O-])cc1 | 101%
O=C(O)c1ccccc1-c1ccccc1C(=O)Nc1ccc(-c2nc3cc(Cl)ccc3o2)cc1 | 116%
Cc1cc(C)c2ccc(C(=O)O)nc2c1O | 112%
C/C(=C\C(=O)c1ccccc1)Nc1cccc(O)c1 | 110%
COCCNc1nc(N)c([N+](=O)[O-])c(Nc2ccc(F)cc2)n1 | 105%
CC(=O)CC(=O)Nc1ccc(C(N)=O)cc1 | 112%
CN(C)CCCNc1cc(O)c2ncccc2c1 | 118%
Oc1c(I)cc(Cl)c2cccnc12 | 181% (active)
